The list is not random: actives were taken first. Their share in the collection is about 19%.
DT40 TDP1 CPT: DT40-hTDP1 cell growth loss with CPT; chicken DT40 Tdp1-/-;hTDP1 cells + 20 nM CPT, ATP luminescence, 48 h; AID 686979; Potency, µM (top dose mostly 46.2 µM), inactives show at the top dose activity change, negative = growth inhibition, most hits filed as inhibitors; hit rate 12% among 420,000; note: nearly all actives have a fitted effect of over 55% in size
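Chicken DT40 Tdp1-/- cells complemented with human TDP1, 400 cells/well, exposed to compounds plus 20 nM camptothecin for at least 48 h at 37 C; viability read as ATP content by CellTiter-Glo luminescence.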
TDP1 inh: inhibitors of human tyrosyl-DNA phosphodiesterase TDP1 | Q9NUW8 | recombinant TDP1, AlphaScreen DNA substrate cleavage | Potency, µM (doses to about 130 µM), inactives show at the top dose activity change, negative = inhibition, usual class: inhibitors | hit rate 0.28% among 350,000 | AID 485290; note: nearly all actives have a fitted effect of over 40% in size
Target sequence (Q9NUW8 whole entry, looked up): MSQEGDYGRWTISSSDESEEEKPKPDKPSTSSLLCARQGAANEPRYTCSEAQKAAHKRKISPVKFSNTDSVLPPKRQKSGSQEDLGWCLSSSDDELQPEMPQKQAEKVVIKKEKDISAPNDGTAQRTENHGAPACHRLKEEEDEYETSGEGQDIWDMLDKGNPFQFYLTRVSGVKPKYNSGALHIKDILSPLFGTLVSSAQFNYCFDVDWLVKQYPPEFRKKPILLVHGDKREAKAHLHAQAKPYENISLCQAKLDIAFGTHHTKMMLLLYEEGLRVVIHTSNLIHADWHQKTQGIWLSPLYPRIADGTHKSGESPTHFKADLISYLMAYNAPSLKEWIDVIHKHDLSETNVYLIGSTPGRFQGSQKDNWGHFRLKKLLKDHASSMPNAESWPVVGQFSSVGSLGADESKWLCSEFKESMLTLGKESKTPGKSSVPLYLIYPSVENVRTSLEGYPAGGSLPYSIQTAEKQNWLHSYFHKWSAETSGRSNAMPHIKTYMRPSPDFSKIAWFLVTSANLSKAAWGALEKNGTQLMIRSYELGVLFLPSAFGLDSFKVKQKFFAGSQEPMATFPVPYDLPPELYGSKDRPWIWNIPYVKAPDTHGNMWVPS
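Compounds were preincubated with Tdp1 (1 nM final) for 15 min at room temperature before substrate (15 nM final) started a 5 min reaction; beads (10 ug/ml final) were then added for 10 min before AlphaScreen detection.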
RORgamma inh: blocks mouse ROR gamma transcriptional activity; P51450; Drosophila S2 Gal4-RORgamma UAS-luciferase reporter, 20 h; AID 2551; hit rate 5.4% among 310,000; Potency, µM (series often up to 53.6 µM), for the others: top-dose activity change, negative = inhibition, hits mostly inhibitors; note: nearly all actives have a fitted effect of over 60% in size
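Using a luciferase readout, inhibitors were identified by reduced reporter activity in Drosophila cells coexpressing a copper-inducible Gal4–ROR gamma fusion and UAS-driven Photinus luciferase, incubated 20 hr after 700 uM copper sulfate.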
DT40 TDP1 no CPT: qHTS for Inhibitors of human tyrosyl-DNA phosphodiesterase 1 (TDP1): qHTS in cells in absence of CPT. DT40 Tdp1-/- hTDP1 cells, no CPT, ATP luminescence, 48 h. Potency, µM (series often up to 46.2 µM), for the others: at the highest dose activity change, negative = growth inhibition, actives largely listed as inhibitors. hit rate 15% among 420,000. AID 686978, 2013; note: nearly all actives have a fitted effect of over 55% in size
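Growth kinetics read by CellTiter-Glo luminescence after ≥48 hr at 37 °C. Cells: DT40 Tdp1-/- stably carrying human TDP1, 400 per well, compound exposure in the absence of CPT (DMSO vehicle).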
Gal4-VP16 FLuc: inhibits Gal4-VP16 luciferase reporter, ROR gamma counter-screen; Drosophila S2 Gal4-VP16 UAS-luciferase, luminescence, 20 h; Potency, µM (highest dose often 53.6 µM), inactives show at the top dose activity, negative = inhibition, hits mostly inhibitors; hit rate 3.5% among 310,000;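 note: Gal4-VP16 expression switched on by copper sulfate through the metallothionein promoter; nearly all actives have a fitted effect of over 50% in size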
Starred values were filed as active, the others as inactive; ? = inconclusive; . = no result given. Calls come from the whole dose curve; as a rule, active = well fitted curve in the direction sought with a large enough effect; inconclusive = small, poorly fitted or top-dose-only effect, or another doubt; inactive = no such curve, though single readings can be large; an effect the other way counts as inactive or inconclusive. % is set by controls: 0 for no effect and ±100 for the full control effect; potency is the fitted concentration of half-maximal effect.

SMILES	DT40 TDP1 CPT	TDP1 inh	RORgamma inh	DT40 TDP1 no CPT	Gal4-VP16 FLuc
CCOC(=O)N1CCN(C(=O)c2ccccc2-c2ccccc2)CC1	3.7µM*	3%	-9%	3.3µM*	-12%
CN(C)S(=O)(=O)c1c(Cl)cccc1Cl	-2%	4%	?	-15%	-3%
Cc1cccc(N2CCN(C(=O)c3ccc4c(c3)N(Cc3cccc(Cl)c3)C(=O)c3ccccc3S4=O)CC2)c1C (centres undefined)	3.7µM*	4%	.	5.2µM*	.
CCCCCn1c(CN2CCN(c3cccc(Cl)c3)CC2)nc2c1c(=O)n(C)c(=O)n2C	16µM*	4%	16%	21µM*	?
CCOC(=O)N1CCc2c(sc3c2C(=O)NC(c2cc(OC)c(OC)c(OC)c2)N3)C1 (centres undefined)	3.7µM*	3%	.	5.2µM*	.
Cc1ccc(Sc2sc(=O)n(C)c2S(=O)(=O)c2ccc(C)cc2)cc1	?	-3%	2%	21µM*	-4%
O=C(OCc1ccccc1)c1cccnc1Cl	2%	-1%	17%	-17%	8%
CCOc1ccccc1N1CCN(C(=O)C(Sc2ccccc2)c2ccccc2)CC1 (centres undefined)	?	0%	?	?	-3%
COCC(=O)N1CCC[C@@]2(CCN(C(=O)Nc3ccccc3)C2)C1	13%	.	-27%	0%	-2%
CC(OC(=O)c1ccc(OCC2CCCO2)cc1)C(=O)N(C)Cc1ccccc1 (centres undefined)	?	-5%	.	?	.
O=c1cc(-c2ccccc2)c2cc3c(cc2[nH]1)OCCO3	-24%	3%	23%	?	14%
CCCn1c(N2CCN(CC(=O)c3c(C)n(C)c4ccc(OC)cc34)CC2)nc2c1c(=O)[nH]c(=O)n2C	?	2%	21%	21µM*	?
O=C(NC1c2ccccc2-c2ccccc21)c1ccccc1	-29%	0%	-3%	-13%	-10%
CC1(C)Cc2c(cnn2-c2ccccc2)C(=O)/C1=N\NC(=O)c1ccncc1	18µM*	.	.	?	.
CCCSc1oc(-c2cccs2)nc1S(=O)(=O)c1ccc(C)cc1	18µM*	0%	.	?	.
COc1ccc(-c2cc(=O)oc3cc(OC(=O)C4CCCCC4)c(Cl)cc23)cc1	23µM*	5%	0%	?	1%
CCN(C(=O)COC(=O)CCC(=O)c1ccc(Cl)cc1)c1c(N)n(Cc2ccccc2)c(=O)[nH]c1=O	18µM*	.	.	23µM*	.
Cc1ccc(-n2c(SCC(=O)N3CCN(c4ccccn4)CC3)nnc2N2CCCC2)cc1	-9%	2%	.	-23%	.
O=C(COc1ccc(Br)cc1CO)Nc1ccc(S(=O)(=O)N2CCCC2)cc1	?	-3%	.	?	.
O=C(NCc1cccc(F)c1)c1ccc2nc(CCc3ccccc3)oc2c1	21µM*	4%	.	?	.
COC(=O)c1ccc(S(=O)(=O)N2CCC(O)CC2)n1C	-18%	.	5%	-7%	3%
CCOC(CNCc1cc(C)c2[nH]c3ccccc3c2c1C)OCC	16µM*	.	.	12µM*	.
O=C1N(Cc2cccc(Cl)c2)C[C@@H]2C[C@@H](c3cccn3-c3nccs3)N3CCC[C@@]123	?	0%	-27%	16µM*	19%
COCCN=C1OC(=O)N2C(=O)C3=C4C(C[C@H]5C(=O)N(c6ccccc6)C(=O)[C@H]5[C@H]4[C@@]12Cc1ccccc1)[C@H]1C(=O)N(c2ccccc2)C(=O)[C@H]1[C@H]3C (some centres undefined)	.	6%	43%	.	19%
CNC(=O)N(O)C1N(/N=C/c2ccccc2F)C(=S)SC1(C)C (centres undefined)	-12%	.	20%	13%	23%
CN(c1ccccc1)c1ccc(/C=N/N2CCOCC2)cc1	2%	5%	30%	-16%	-4%
